Source: PubChem BioAssay (NCI)
Compounds without any hit were thinned out: in the full panel of roughly 79,000, 15% have a hit. Unmarked numbers belong to inactive results. Calls of active or inactive are those of the source. Cut-off read from the data, not from the text of the source: active = growth inhibition above about 70%; inactive = the rest.

What was measured:
[1] = NCI Yeast Anticancer Drug Screen. Data for the rad52 strain (AID 147);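 note: 0% = growth of vehicle-treated control cultures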; conditions: S. cerevisiae rad52 mutant growth inhibition, hits give high values
How it was run: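 The repair-mutant yeast strain was incubated with compounds, then growth was read and inhibition derived relative to vehicle.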

[2] = NCI Yeast Anticancer Drug Screen. Data for the wt1 strain (AID 149);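 note: 0% = growth of vehicle-treated wt1 cultures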; conditions: S. cerevisiae wt1 strain (SPY 50644) growth inhibition, hits give high values
How it was run: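 Using yeast strain wt1, compound-induced growth inhibition was determined against vehicle-treated cultures.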

[3] = NCI Yeast Anticancer Drug Screen. Data for the rad50EPP+ strain (AID 151);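 note: 0% = growth of vehicle-treated control cultures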; conditions: S. cerevisiae rad50 mutant strain, hits give high values
How it was run: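 Vehicle-normalised growth inhibition; rad50EPP+ yeast strain, altered in DNA damage repair, compound-treated.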

[4] = NCI Yeast Anticancer Drug Screen. Data for the mgt1 strain (AID 153); conditions: S. cerevisiae mgt1 mutant growth inhibition, hits give high values
How it was run: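 Vehicle-normalized growth inhibition is determined in mgt1 yeast, a strain selected for a defined alteration in DNA repair or cell cycle control.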

[5] = NCI Yeast Anticancer Drug Screen. Data for the rad50 strain (AID 155);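 note: 0% = growth of vehicle-only cultures of the same strain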; conditions: S. cerevisiae rad50 strain growth inhibition, hits give high values
How it was run: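 Relative growth inhibition (compound vs vehicle) was measured in yeast with a defined repair-gene alteration.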

[6] = NCI Yeast Anticancer Drug Screen. Data for the mec2-1 strain (AID 157); conditions: S. cerevisiae mec2-1 strain, hits give high values
How it was run: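 Mutant yeast (mec2-1) grown with compound; growth inhibition relative to vehicle control reported.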

[7] = NCI Yeast Anticancer Drug Screen. Data for the rad14 strain (AID 159);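 note: 0% = growth of vehicle-treated control cultures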; conditions: S. cerevisiae rad14 strain growth inhibition, hits give high values
How it was run: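 Screen for anticancer potential: a yeast strain altered in DNA damage repair is grown with compound, and reduced growth is quantified against vehicle controls.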

[8] = NCI Yeast Anticancer Drug Screen. Data for the sgs1 mgt1 strain (AID 161);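 note: 0% = growth of cultures given vehicle only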; conditions: S. cerevisiae sgs1 mgt1 strain, hits give high values
How it was run: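 Yeast cells carrying a defined DNA-repair defect were exposed to test compounds. Growth inhibition was measured relative to vehicle-treated controls.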

[9] = NCI Yeast Anticancer Drug Screen. Data for the CLN2oe strain (AID 163);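 note: 0% = growth of vehicle-only control cultures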; conditions: S. cerevisiae CLN2oe strain, hits give high values
How it was run: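 Compounds are applied to yeast harbouring a defined cell-cycle control change; reduced growth compared with vehicle-treated controls gives the value.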

[10] = NCI Yeast Anticancer Drug Screen. Data for the cln2 rad14 strain (AID 165);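 note: 0% = growth equal to vehicle treated cultures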; conditions: S. cerevisiae cln2 rad14 strain, hits give high values
How it was run: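 Readout is yeast growth inhibition versus vehicle-treated controls, using a strain with cln2 and rad14 alterations exposed to compound.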

[11] = NCI Yeast Anticancer Drug Screen. Data for the bub3 strain (AID 167); conditions: S. cerevisiae bub3 mutant strain, hits give high values
How it was run: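 Screening used yeast with an engineered genetic alteration affecting cell cycle control. Compound-exposed cultures were compared with vehicle cultures, and reduced growth was taken as inhibition.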

[12] = NCI Yeast Anticancer Drug Screen. Data for the wt2 strain (AID 169);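 note: 0% = growth of vehicle-treated yeast cultures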; conditions: S. cerevisiae wt2 strain growth inhibition, hits give high values
How it was run: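 Against vehicle-treated controls, the growth of yeast exposed to each compound was compared, and the inhibition was recorded.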

[13] = NCI Yeast Anticancer Drug Screen. Data for the mlh1 strain (AID 171);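 note: 0% = growth of vehicle-treated control cultures of the same strain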; conditions: S. cerevisiae mlh1 strain growth inhibition, hits give high values
How it was run: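 Measured: yeast growth. Reference: vehicle-treated controls. Organism: strain with a defined alteration affecting DNA damage repair or cell cycle control, treated with compound.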

[14] = NCI Yeast Anticancer Drug Screen. Data for the sgs1 strain (AID 173);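 note: 0% = growth of vehicle-only control cultures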; conditions: S. cerevisiae sgs1 mutant, hits give high values
How it was run: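 Each compound was added to cultures of the altered yeast strain. Growth was recorded, and inhibition was derived by comparison with vehicle controls.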

[15] = NCI Yeast Anticancer Drug Screen. Data for the mlh1 rad18 strain (AID 175); conditions: S. cerevisiae mlh1 rad18 strain growth inhibition, hits give high values
How it was run: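 Genetically defined yeast (DNA repair-deficient) exposed to compounds; growth inhibition determined relative to vehicle.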

[16] = NCI Yeast Anticancer Drug Screen. Data for the rad18 strain (AID 177); conditions: S. cerevisiae rad18 mutant growth inhibition, hits give high values
How it was run: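 Vehicle-treated cultures served as the baseline for scoring compound-induced growth inhibition in DNA-repair-mutant yeast.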

[17] = at 5.0 µM (retest, dose inferred, filed as 0.5)
[18] = at 50.0 µM (retest, dose inferred, filed as 5.0)

Question: With `O=C1C=C(Br)C(=O)c2ccccc21` as the compound, how does the growth inhibition ([1]; at 1.2 µM) read?
Answer: 6%

Question: And the growth inhibition ([1]; at 3.7 µM)?
Answer: 19%

Question: And the growth inhibition ([1]; at 11.0 µM)?
Answer: 94% (active)

Question: And the growth inhibition ([1]; at 33.0 µM)?
Answer: 99% (active)

Question: And the growth inhibition ([1]; at 100.0 µM)?
Answer: 99% (active)

Question: What about the growth inhibition ([2]; at 1.2 µM) of the same compound?
Answer: 10%

Question: And the growth inhibition ([2]; at 3.7 µM)?
Answer: 23%

Question: What about the growth inhibition ([2]; at 11.0 µM) of the same compound?
Answer: 73% (active)

Question: And the growth inhibition ([2]; at 33.0 µM)?
Answer: 99% (active)

Question: What about the growth inhibition ([2]; at 100.0 µM) of the same compound?
Answer: 99% (active)

Question: What about the growth inhibition ([3]; at 1.2 µM) of the same compound?
Answer: 19%

Question: And the growth inhibition ([3]; at 3.7 µM)?
Answer: 39%

Question: And the growth inhibition ([3]; at 11.0 µM)?
Answer: 95% (active)

Question: What about the growth inhibition ([3]; at 33.0 µM) of the same compound?
Answer: 99% (active)

Question: And the growth inhibition ([3]; at 100.0 µM)?
Answer: 98% (active)

Question: What about the growth inhibition ([4]; at 1.2 µM) of the same compound?
Answer: 11%

Question: And the growth inhibition ([4]; at 3.7 µM)?
Answer: 18%

Question: And the growth inhibition ([4]; at 11.0 µM)?
Answer: 96% (active)

Question: And the growth inhibition ([4]; at 33.0 µM)?
Answer: 99% (active)

Question: And the growth inhibition ([4]; at 100.0 µM)?
Answer: 99% (active)

Question: And the growth inhibition ([5]; at 1.2 µM)?
Answer: 9%

Question: And the growth inhibition ([5]; at 3.7 µM)?
Answer: 46%

Question: What about the growth inhibition [5, 17] of the same compound?
Answer: 27%

Question: And the growth inhibition ([5]; at 11.0 µM)?
Answer: 98% (active)

Question: What about the growth inhibition ([5]; at 33.0 µM) of the same compound?
Answer: 99% (active)

Question: What about the growth inhibition [5, 18] of the same compound?
Answer: 99% (active)

Question: And the growth inhibition ([5]; at 50.0 µM)?
Answer: 99.2% (active)

Question: What about the growth inhibition ([5]; at 100.0 µM) of the same compound?
Answer: 99% (active)

Question: What about the growth inhibition ([6]; at 1.2 µM) of the same compound?
Answer: 17%

Question: And the growth inhibition ([6]; at 3.7 µM)?
Answer: 37%

Question: And the growth inhibition [6, 17]?
Answer: 39%

Question: And the growth inhibition ([6]; at 11.0 µM)?
Answer: 97% (active)

Question: And the growth inhibition ([6]; at 33.0 µM)?
Answer: 99% (active)

Question: And the growth inhibition [6, 18]?
Answer: 99% (active)

Question: And the growth inhibition ([6]; at 50.0 µM)?
Answer: 99.2% (active)

Question: What about the growth inhibition ([6]; at 100.0 µM) of the same compound?
Answer: 99% (active)

Question: What about the growth inhibition ([7]; at 1.2 µM) of the same compound?
Answer: 10%

Question: What about the growth inhibition ([7]; at 3.7 µM) of the same compound?
Answer: 24%

Question: What about the growth inhibition ([7]; at 11.0 µM) of the same compound?
Answer: 98% (active)

Question: What about the growth inhibition ([7]; at 33.0 µM) of the same compound?
Answer: 99% (active)

Question: And the growth inhibition ([7]; at 100.0 µM)?
Answer: 99% (active)

Question: What about the growth inhibition [8, 17] of the same compound?
Answer: 57%

Question: And the growth inhibition [8, 18]?
Answer: 99% (active)

Question: What about the growth inhibition ([8]; at 50.0 µM) of the same compound?
Answer: 99.2% (active)

Question: What about the growth inhibition ([9]; at 1.2 µM) of the same compound?
Answer: 5%

Question: And the growth inhibition ([9]; at 3.7 µM)?
Answer: 9%

Question: What about the growth inhibition ([9]; at 11.0 µM) of the same compound?
Answer: 47%

Question: What about the growth inhibition ([9]; at 33.0 µM) of the same compound?
Answer: 99% (active)

Question: And the growth inhibition ([9]; at 100.0 µM)?
Answer: 99% (active)

Question: And the growth inhibition [10, 17]?
Answer: 5%

Question: And the growth inhibition [10, 18]?
Answer: 99% (active)

Question: What about the growth inhibition ([10]; at 50.0 µM) of the same compound?
Answer: 99.1% (active)

Question: What about the growth inhibition ([11]; at 1.2 µM) of the same compound?
Answer: 22%

Question: And the growth inhibition ([11]; at 3.7 µM)?
Answer: 44%

Question: What about the growth inhibition [11, 17] of the same compound?
Answer: 86% (active)

Question: What about the growth inhibition ([11]; at 11.0 µM) of the same compound?
Answer: 99% (active)

Question: And the growth inhibition ([11]; at 33.0 µM)?
Answer: 99% (active)

Question: And the growth inhibition [11, 18]?
Answer: 99% (active)

Question: What about the growth inhibition ([11]; at 50.0 µM) of the same compound?
Answer: 99% (active)

Question: And the growth inhibition ([11]; at 100.0 µM)?
Answer: 99% (active)

Question: And the growth inhibition ([12]; at 1.2 µM)?
Answer: 13%

Question: What about the growth inhibition ([12]; at 3.7 µM) of the same compound?
Answer: 28%

Question: What about the growth inhibition ([12]; at 11.0 µM) of the same compound?
Answer: 90% (active)

Question: And the growth inhibition ([12]; at 33.0 µM)?
Answer: 99% (active)

Question: And the growth inhibition ([12]; at 100.0 µM)?
Answer: 99% (active)

Question: What about the growth inhibition ([13]; at 1.2 µM) of the same compound?
Answer: 8%

Question: What about the growth inhibition ([13]; at 3.7 µM) of the same compound?
Answer: 11%

Question: And the growth inhibition ([13]; at 11.0 µM)?
Answer: 98% (active)

Question: And the growth inhibition ([13]; at 33.0 µM)?
Answer: 99% (active)

Question: And the growth inhibition ([13]; at 100.0 µM)?
Answer: 99% (active)

Question: What about the growth inhibition ([14]; at 1.2 µM) of the same compound?
Answer: 8%

Question: What about the growth inhibition ([14]; at 3.7 µM) of the same compound?
Answer: 19%

Question: What about the growth inhibition ([14]; at 11.0 µM) of the same compound?
Answer: 93% (active)

Question: And the growth inhibition ([14]; at 33.0 µM)?
Answer: 99% (active)

Question: What about the growth inhibition ([14]; at 100.0 µM) of the same compound?
Answer: 99% (active)

Question: And the growth inhibition [15, 17]?
Answer: 53%

Question: What about the growth inhibition [15, 18] of the same compound?
Answer: 99% (active)

Question: What about the growth inhibition ([15]; at 50.0 µM) of the same compound?
Answer: 99.1% (active)

Question: And the growth inhibition ([16]; at 1.2 µM)?
Answer: 5%

Question: What about the growth inhibition ([16]; at 3.7 µM) of the same compound?
Answer: 11%

Question: What about the growth inhibition ([16]; at 11.0 µM) of the same compound?
Answer: 82% (active)

Question: And the growth inhibition ([16]; at 33.0 µM)?
Answer: 99% (active)

Question: And the growth inhibition ([16]; at 100.0 µM)?
Answer: 98% (active)
